This is a sample that favours compounds with a hit; in the whole collection about 13% have one here.
CHOP inh = blocks CHOP induction under ER stress; CHO-K1 CHOP-promoter luciferase, tunicamycin-induced, 15-18 h; inhibition, % at 10 µM; 220,000 compounds, 3.8% hits; AID 2732;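 active means compounds that reduced the stress-induced luciferase reporter signal by more than about 70% of percent inhibition, limit read from the data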
RAM network inh = blocks the yeast RAM network; S. cerevisiae dse1pr::URA3 reporter, 5-FOA growth OD615, 2 d; analog-sensitive cbk1-as2 kinase mutant strain; inhibition, % at 50 µM; 190,000 compounds, 1.8% hits; AID 868;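 active means inhibition above a set limit, 3 SD over mean compound inhibition, cut at about 8.4% in these data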;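 further: inhibition rescues growth on 5-FOA so higher OD means more RAM inhibition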
WT yeast gro inh = growth inhibition of WT yeast, mitochondrial fusion screen. 190,000 compounds, 2.1% hits. inhibition, % at 10 µM. mitochondrial fusion phenotypic screen, WT strain; in the data active means inhibition above about 58%; tested in S. cerevisiae
L major viab = reduces viability of Leishmania major promastigotes | resazurin fluorescence viability | inhibition, % at 10 µM | 200,000 compounds, 9% hits | AID 1063; in the data active means inhibition above about 50%;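 further: promastigotes grown with compound for 44 hours at 28 °C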
A number is an active result; n = inactive; x = no result shown.

SMILES | CHOP inh | RAM network inh | WT yeast gro inh | L major viab
CNC(=O)c1[nH]cnc1C(=O)Nc1ccccn1 | n | n | n | n
O=C(CSc1nc(NS(=O)(=O)c2ccccc2)cc(=O)[nH]1)Nc1ccc(F)cc1 | n | n | n | n
Cc1cc(=O)[nH]c(SCC(=O)Nc2ccccc2[N+](=O)[O-])n1 | n | x | x | x
Cc1ccc(C)c(NC(=O)c2ccc3ccccc3n2)c1 | 80 | 10 | n | n
CCCCn1c(=N)n(CC(=O)c2ccc([N+](=O)[O-])cc2)c2ccccc21 | n | n | n | 81
COc1cc(OC)cc(C(=O)N[C@H](C(=O)NCc2ccco2)C(C)C)c1 | n | n | n | n
COc1ccc(-n2c(SCC3CNC(=O)O3)nnc2-c2ccc(Cl)cc2)cc1 (stereo unspecified) | n | n | n | 92
N#Cc1sc2nc(N3CCCCC3)c3c(c2c1N)CCCC3 | n | n | 72.8 | n
CN(C)C=Nc1ncc2c3ccccc3n(CCN(C)C)c2c1C#N | n | n | n | 98
Cc1cc(-n2nnc3ccccc32)nc2ccccc12 | n | n | n | n
COc1ccccc1CN(Cc1nc2ccccc2c(=O)[nH]1)C(=O)Nc1cccc(C)c1 | n | n | n | 86
COc1ccc(CCNC(=O)NC23CC4CC(CC(C4)C2)C3)cc1 | n | n | n | n
C/C(CC(C)(C)C1CCCCC1)=N\NC(N)=S | n | n | n | 100
CC(C)NCC(=O)NC12CC3CC(CC(C3)C1)C2 | n | n | n | n
COC(=O)c1cccc(NC(=O)c2ccccc2)c1 | n | x | x | x
COc1cc(NC(=O)C2CCCCC2)c(OC)cc1NC(=O)c1ccco1 | n | n | n | n
CCN1C(=O)[C@H]2[C@H]3[C@H](O)[C@H](O)C/C(=N\O[C@H](C)c4cn([C@H](CO)Cc5ccccc5)nn4)[C@@H]3CC[C@H]2C1=O | n | n | n | n
O=C(NCC1CCCO1)C1CCN(C2CCN(C3CCCCCC3)CC2)CC1 (stereo unspecified) | n | n | n | n
O=c1[nH]c(-c2ccc(Cl)cc2)cs1 | n | n | n | n
O=C(/C=C/c1ccc2c(c1)OCO2)c1ccco1 | n | n | n | n
Cc1ccc(-c2nc(SCC(=O)N(C)C3CCS(=O)(=O)C3)[nH]c2-c2ccc(C)cc2)cc1 (stereo unspecified) | n | n | n | 94
CCN1CCC2(CC1)N=C(c1ccc(F)cc1)C(=S)N2C(=O)c1ccc(C(C)(C)C)cc1 | 93 | n | n | n
COCCCNC(=S)NNC(=O)c1ccc(S(=O)(=O)N2CCC(C)CC2)cc1 | n | n | n | n
CCc1cc2c3c(c(=O)oc2cc1O)CCCC3 | 90 | n | x | n
Cc1[nH]n(-c2ccccc2)c(=O)c1N=Nc1nccs1 | n | n | n | 96
SMILES | CHOP inh | RAM network inh | WT yeast gro inh | L major viab
CCn1c(Sc2nc(C)nc3scc(-c4cccs4)c23)n[nH]c1=O | n | n | 82 | n
O=C(NCCN1CCOCC1)C1CCN(S(=O)(=O)N2CCCC2)CC1 | n | n | n | n
O=C(Nc1nnc(-c2ccncc2)o1)c1ccc(Br)s1 | n | n | n | n
O=C1c2ccccc2C(=O)C1c1ccnc2ccccc12 | 83 | n | n | n
CCOC(=O)C1CCCN(S(=O)(=O)c2ccc(F)c(C(=O)Nc3ccc(F)c(F)c3)c2)C1 (stereo unspecified) | 76 | n | n | n
Cc1ccc(NC(=O)NCC2CCN(Cc3cccc(Cl)c3)CC2)cc1Cl | 89 | n | 82 | 87
COc1ccc(/C=C2\SC(=S)N(CCC(=O)NC3=NCCS3)C2=O)cc1OC | n | n | n | n
N=c1sccn1CC(=O)N1N=C(c2ccc(Cl)cc2)CC1c1ccco1 (stereo unspecified) | n | n | n | 63
Cc1ccc(NC(=O)C(OC(=O)c2ccc(C=O)cc2)c2ccccc2)cc1Cl (stereo unspecified) | n | n | n | n
COc1ccc(C(=O)OCC(=O)Nc2cc(C)c(C)cc2[N+](=O)[O-])cc1 | n | n | n | n
CC(=O)N(C)C1=C(N2CCOCC2)C(=O)c2ccccc2C1=O | n | n | n | 94.9
CCCOc1ccc(/C(O)=C2/C(=O)C(=O)N(c3cc(C)on3)C2c2ccc(C(=O)OC)cc2)cc1 (stereo unspecified) | n | 11 | n | n
COc1cc(CN2CCCC(CO)(Cc3cccc(Cl)c3)C2)cc2c1OCO2 (stereo unspecified) | n | n | n | 73.1
O=C(c1ccc2[nH]c3c(c2c1)CCCC3)N1CCN(c2ccc(F)cc2)CC1 | n | n | 74 | 60
O=C(CCSCc1ccccc1Cl)N1CCN(c2cccc(Cl)c2)CC1 | n | n | 61 | 69
CSc1ccc(/C=C(/NC(=O)c2ccc(C)cc2)C(=O)Nc2cccc(F)c2)cc1 | n | n | n | n
CCN(CC(=O)NCCc1ccccc1)S(=O)(=O)c1ccc(Br)cc1 | n | n | n | n
